# Screen size: about 5,500 compounds; about 2,000 (36%) were called active. Inconclusive results (about 18%) are left out. This is one part of the list. A number with no mark means an inactive call. Cut-off read from the data, not from the text of the source: active = normalized growth mostly below about 0.91 (no sharp cut-off); inconclusive = no clear call, values can overlap the other calls; inactive = mostly above about 0.92.
# Assay: chemical genetic growth profiling, strain panel (AID 1159580);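 note: tested at 20 µM; growth read once vehicle control cultures reached saturation at 30 °C; 1 = growth at the plate median or of vehicle wells; lower values mean less growth of the strain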
# Settings: growth OD
smiles,measurement,setting,value
OC(Cn1cncn1)(Cn1cncn1)c1ccc(F)cc1F,normalized growth,"S. cerevisiae deletion strains, locus YJL187C, strain SWE1, active compounds read low",1
same,normalized growth,"S. cerevisiae deletion strains, locus YJR043C, strain POL32, active compounds read low",0.988
same,normalized growth,"S. cerevisiae deletion strains, locus YJR075W, strain HOC1, active compounds read low",1.01
same,normalized growth,"S. cerevisiae deletion strains, locus YKL009W, strain mrt4, active compounds read low",0.994
same,normalized growth,"S. cerevisiae deletion strains, locus YKL068W, active compounds read low",0.996
same,normalized growth,"S. cerevisiae deletion strains, locus YKL085W, strain MDH1 (second series), active compounds read low",0.985
same,normalized growth,"S. cerevisiae deletion strains, locus YKL085W, strain MDH1, active compounds read low",0.985
same,normalized growth,"S. cerevisiae deletion strains, locus YKL160W, strain elf1, active compounds read low",0.992
same,normalized growth,"S. cerevisiae deletion strains, locus YKL190W, strain CNB1, active compounds read low",0.997
same,normalized growth,"S. cerevisiae deletion strains, locus YKR001C, strain vps1, active compounds read low",1.05
same,normalized growth,"S. cerevisiae deletion strains, locus YKR026C, strain gcn3, active compounds read low",0.999
same,normalized growth,"S. cerevisiae deletion strains, locus YKR091W, strain srl3, active compounds read low",1.01
same,normalized growth,"S. cerevisiae deletion strains, locus YLL001W, strain dnm1, active compounds read low",1.01
same,normalized growth,"S. cerevisiae deletion strains, locus YLL026W, active compounds read low",0.999
same,normalized growth,"S. cerevisiae deletion strains, locus YLL041C, strain sdh2, active compounds read low",1.01
same,normalized growth,"S. cerevisiae deletion strains, locus YLR027C, strain aat2, active compounds read low",1
same,normalized growth,"S. cerevisiae deletion strains, locus YLR039C, strain RIC1, active compounds read low",0.635 (active)
same,normalized growth,"S. cerevisiae deletion strains, locus YLR058C, strain SHM2, active compounds read low",1
same,normalized growth,"S. cerevisiae deletion strains, locus YLR102C, strain apc9, active compounds read low",1
same,normalized growth,"S. cerevisiae deletion strains, locus YLR221C, strain rsa3, active compounds read low",0.996
same,normalized growth,"S. cerevisiae deletion strains, locus YLR258W, strain gsy2, active compounds read low",1
same,normalized growth,"S. cerevisiae deletion strains, locus YLR262C, strain YPT6 (second series), active compounds read low",0.465 (active)
same,normalized growth,"S. cerevisiae deletion strains, locus YLR262C, strain YPT6, active compounds read low",0.634
same,normalized growth,"S. cerevisiae deletion strains, locus YLR268W, strain sec22, active compounds read low",0.969
same,normalized growth,"S. cerevisiae deletion strains, locus YLR320W, strain mms22, active compounds read low",0.956
same,normalized growth,"S. cerevisiae deletion strains, locus YLR330W, strain CHS5, active compounds read low",0.99
same,normalized growth,"S. cerevisiae deletion strains, locus YLR342W, strain FKS1 (second series), active compounds read low",1
same,normalized growth,"S. cerevisiae deletion strains, locus YLR342W, strain FKS1, active compounds read low",1.01
same,normalized growth,"S. cerevisiae deletion strains, locus YLR357W, strain rsc2, active compounds read low",1.02
same,normalized growth,"S. cerevisiae deletion strains, locus YLR370C, strain arc18, active compounds read low",1
same,normalized growth,"S. cerevisiae deletion strains, locus YLR371W, strain rom2, active compounds read low",1
same,normalized growth,"S. cerevisiae deletion strains, locus YLR384C, strain iki3, active compounds read low",1
same,normalized growth,"S. cerevisiae deletion strains, locus YLR418C, strain cdc73, active compounds read low",1.01
same,normalized growth,"S. cerevisiae deletion strains, locus YML016C, strain PPZ1, active compounds read low",0.998
same,normalized growth,"S. cerevisiae deletion strains, locus YML032C, strain rad52, active compounds read low",0.995
same,normalized growth,"S. cerevisiae deletion strains, locus YML120C, strain ndi1, active compounds read low",1
same,normalized growth,"S. cerevisiae deletion strains, locus YML124C, strain tub3, active compounds read low",1
same,normalized growth,"S. cerevisiae deletion strains, locus YMR058W, strain fet3, active compounds read low",0.987
same,normalized growth,"S. cerevisiae deletion strains, locus YMR078C, strain ctf18, active compounds read low",0.992
same,normalized growth,"S. cerevisiae deletion strains, locus YMR125W, strain sto1, active compounds read low",1.03
same,normalized growth,"S. cerevisiae deletion strains, locus YMR129W, active compounds read low",1.01
same,normalized growth,"S. cerevisiae deletion strains, locus YMR205C, strain PFK2, active compounds read low",0.988
same,normalized growth,"S. cerevisiae deletion strains, locus YMR223W, strain ubp8, active compounds read low",0.98
same,normalized growth,"S. cerevisiae deletion strains, locus YMR231W, strain pep5, active compounds read low",0.943
same,normalized growth,"S. cerevisiae deletion strains, locus YMR263W, strain SAP30, active compounds read low",0.988
same,normalized growth,"S. cerevisiae deletion strains, locus YMR307W, strain GAS1, active compounds read low",1.25
same,normalized growth,"S. cerevisiae deletion strains, locus YNL067W, strain RPL9B, active compounds read low",1.03
same,normalized growth,"S. cerevisiae deletion strains, locus YNL071W, strain lat1, active compounds read low",1
same,normalized growth,"S. cerevisiae deletion strains, locus YNL128W, strain TEP1, active compounds read low",0.965
same,normalized growth,"S. cerevisiae deletion strains, locus YNL209W, strain ssb2, active compounds read low",1.01
same,normalized growth,"S. cerevisiae deletion strains, locus YNL233W, strain BNI4, active compounds read low",1.01
same,normalized growth,"S. cerevisiae deletion strains, locus YNL248C, strain rpa49, active compounds read low",0.994
same,normalized growth,"S. cerevisiae deletion strains, locus YNL250W, strain rad50, active compounds read low",0.976
same,normalized growth,"S. cerevisiae deletion strains, locus YNL271C, strain bni1, active compounds read low",0.98
same,normalized growth,"S. cerevisiae deletion strains, locus YNL298W, strain CLA4, active compounds read low",0.958
same,normalized growth,"S. cerevisiae deletion strains, locus YNL307C, strain MCK1, active compounds read low",1.01
same,normalized growth,"S. cerevisiae deletion strains, locus YNL322C, strain KRE1 (second series), active compounds read low",0.996
same,normalized growth,"S. cerevisiae deletion strains, locus YNR049C, strain mso1, active compounds read low",1.01
same,normalized growth,"S. cerevisiae deletion strains, locus YNR052C, strain pop2, active compounds read low",0.979
same,normalized growth,"S. cerevisiae deletion strains, locus YOL006C, strain TOP1, active compounds read low",0.971
same,normalized growth,"S. cerevisiae deletion strains, locus YOL012C, strain htz1",1.07
same,normalized growth,"S. cerevisiae deletion strains, locus YOL147C, strain pex11, active compounds read low",1.01
same,normalized growth,"S. cerevisiae deletion strains, locus YOR001W, strain rrp6, active compounds read low",0.994
same,normalized growth,"S. cerevisiae deletion strains, locus YOR061W, strain CKA2, active compounds read low",1
same,normalized growth,"S. cerevisiae deletion strains, locus YOR069W, strain VPS5, active compounds read low",0.992
same,normalized growth,"S. cerevisiae deletion strains, locus YOR070C, strain gyp1, active compounds read low",0.998
same,normalized growth,"S. cerevisiae deletion strains, locus YOR080W, strain dia2, active compounds read low",0.987
same,normalized growth,"S. cerevisiae deletion strains, locus YOR083W, strain WHI5, active compounds read low",0.997
same,normalized growth,"S. cerevisiae deletion strains, locus YOR106W, strain vam3, active compounds read low",0.964
same,normalized growth,"S. cerevisiae deletion strains, locus YOR136W, strain idh2, active compounds read low",0.979
same,normalized growth,"S. cerevisiae deletion strains, locus YOR144C, strain elg1, active compounds read low",1
same,normalized growth,"S. cerevisiae deletion strains, locus YOR184W, strain ser1, active compounds read low",0.964
same,normalized growth,"S. cerevisiae deletion strains, locus YOR265W, strain rbl2, active compounds read low",1
same,normalized growth,"S. cerevisiae deletion strains, locus YOR270C, strain vph1, active compounds read low",0.977
same,normalized growth,"S. cerevisiae deletion strains, locus YOR290C, strain snf2, active compounds read low",1.01
same,normalized growth,"S. cerevisiae deletion strains, locus YOR316C, strain cot1, active compounds read low",0.991
same,normalized growth,"S. cerevisiae deletion strains, locus YPL051W, strain arl3, active compounds read low",0.995
same,normalized growth,"S. cerevisiae deletion strains, locus YPL078C, strain atp4, active compounds read low",0.992
same,normalized growth,"S. cerevisiae deletion strains, locus YPL106C, strain sse1, active compounds read low",0.341 (active)
same,normalized growth,"S. cerevisiae deletion strains, locus YPL240C, strain hsp82, active compounds read low",0.998
same,normalized growth,"S. cerevisiae deletion strains, locus YPL241C, strain CIN2, active compounds read low",0.997
same,normalized growth,"S. cerevisiae deletion strains, locus YPR119W, strain clb2, active compounds read low",0.988
same,normalized growth,"S. cerevisiae deletion strains, locus YPR141C, strain kar3, active compounds read low",0.989
same,normalized growth,"S. cerevisiae deletion strains, locus YPR163C, strain tif3, active compounds read low",0.995
same,normalized growth,"S. cerevisiae deletion strains, locus YPR167C, strain met16, active compounds read low",0.98
same,normalized growth,"S. cerevisiae deletion strains, strain wtn01, active compounds read low",0.981
same,normalized growth,"S. cerevisiae strains, strain wild type, active compounds read low",1
